Source: PubChem BioAssay
Mtb bLac sens – beta-lactam sensitization of Mtb H37Rv; M. tuberculosis H37Rv growth with meropenem, percent inhibition; inhibition, % at 25 µM; 330,000 compounds, 0.27% hits; call rule not given here;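 also: growth measured after seven days incubation then overnight dye step; 0% = bacteria only wells and 100% = bacteria with antibiotic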
FadD28 binding – M. tuberculosis FadD28 bisubstrate binding inhibition. FadD28 bisubstrate probe binding, fluorescence polarization. inhibition, % at 12.5 µM. 360,000 compounds, 0.22% hits; in the data active = inhibition above about 8.5%, passing the limit was not always enough; inconclusive = no clear call, values can overlap the other calls
UGM FP inh – inhibitors of M. tuberculosis UDP-galactopyranose mutase | P9WIQ1 | purified UGM, fluorescence polarization probe displacement | inhibition, % at 10 µM | 320,000 compounds, 0.06% hits; in the data active = inhibition above about 10%, passing the limit was not always enough; inconclusive = no clear call, values can overlap the other calls
Target sequence (P9WIQ1 whole entry, looked up): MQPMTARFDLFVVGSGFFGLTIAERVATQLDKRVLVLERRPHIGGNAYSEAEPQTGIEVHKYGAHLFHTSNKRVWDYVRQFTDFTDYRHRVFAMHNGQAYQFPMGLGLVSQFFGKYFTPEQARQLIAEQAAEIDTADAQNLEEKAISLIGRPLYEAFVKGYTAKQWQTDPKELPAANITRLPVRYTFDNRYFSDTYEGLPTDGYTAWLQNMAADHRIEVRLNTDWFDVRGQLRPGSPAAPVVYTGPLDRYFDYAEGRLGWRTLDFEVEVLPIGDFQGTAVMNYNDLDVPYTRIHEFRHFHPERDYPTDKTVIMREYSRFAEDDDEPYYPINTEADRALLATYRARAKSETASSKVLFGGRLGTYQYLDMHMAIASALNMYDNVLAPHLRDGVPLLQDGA
Rv3671c protease – Rv3671c (M. tuberculosis) protease inhibition; inhibition, % at 5.96 µM; 320,000 compounds, 0.048% hits; P9WHR9; in the data active = inhibition above about 38%;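 also: extracellular domain of Rv3671c used as enzyme; 0% = enzyme with DMSO and 100% = no enzyme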
PfHsp40 yeast – rescue of PfHsp40-mediated yeast toxicity; S. cerevisiae expressing PfHsp40, growth rescue, ATP luminescence; growth rescue, % at 12.5 µM; 340,000 compounds, 0.68% hits; AID 504582; in the data active = growth rescue above about 28%, passing the limit was not always enough; inconclusive = no clear call, values can overlap the other calls;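 also: yeast W303a lacking pdr1 and pdr3 grown in galactose medium; growth measured after three days at 30 °C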
Y pestis TopoI – blocks Yersinia pestis topoisomerase I activity; Y. pestis Topo-I cleavage product accumulation, plate reader; activity, % at 10 µM; 360,000 compounds, 0.064% hits; in the data active = activity above about 50%, passing the limit was not always enough; inconclusive = no clear call, values can overlap the other calls
Starred values were filed as active, the others as inactive. Sampled rows, rich in hits. Any-hit rate of the full collection: about 0.98%.

CC(NNC(=S)N1CCN(c2ccccn2)CC1)c1nccc2ccccc12 (configuration not stated) was read as FadD28 binding -4, PfHsp40 yeast 149* and Y pestis TopoI 16.
For O=C(Cc1ccccc1)Nc1nc(-c2ccc(F)c(F)c2)cs1 the results were Mtb bLac sens 7, FadD28 binding -4, UGM FP inh -1, Rv3671c protease 0, PfHsp40 yeast 0 and Y pestis TopoI 0.
For N#Cc1c(N2CCCC(O)C2)nc(N)c2c(N)nc3c(c12)CC(=O)N3C12CC3CC(CC(C3)C1)C2 (configuration not stated) the results were Mtb bLac sens inconclusive, FadD28 binding 25*, UGM FP inh 4, Rv3671c protease -93, PfHsp40 yeast 0 and Y pestis TopoI -6.
`O=C(/C=C/c1cccc([N+](=O)[O-])c1)NC1CC2CCC1C2` (configuration not stated) gave Mtb bLac sens 100, FadD28 binding 0, UGM FP inh 0, Rv3671c protease 2, PfHsp40 yeast 51* and Y pestis TopoI 2.
`C(=N/N1CCN(c2ccccc2)CC1)/c1ccncc1` gave Mtb bLac sens 12, FadD28 binding -2, UGM FP inh 0, Rv3671c protease 2, PfHsp40 yeast 164* and Y pestis TopoI 0.
O=C(Nc1ccc(O)cc1C(=O)O)c1ccc2c(c1)C(=O)N(Cc1ccco1)C2=O was read as Mtb bLac sens 1, FadD28 binding 3, UGM FP inh 4, Rv3671c protease -24, PfHsp40 yeast 1 and Y pestis TopoI 2.
O=C(O)c1ccc(N/N=C/c2cn(Cc3ccc(F)cc3)c3ccccc23)cc1 was read as Mtb bLac sens 10, FadD28 binding 18*, UGM FP inh 1, Rv3671c protease 15, PfHsp40 yeast 2 and Y pestis TopoI -12.
For c1ccc(CN2CCC(N3CCC(N4CCCCCC4)CC3)CC2)cc1 the results were Mtb bLac sens -7, FadD28 binding -1, UGM FP inh 1, Rv3671c protease -15, PfHsp40 yeast 0 and Y pestis TopoI -17.
For Cc1ncoc1C(=O)N1CCCC(C(=O)c2ccc(-c3ccccc3)c(F)c2)C1 (configuration not stated) the results were Mtb bLac sens 2, FadD28 binding -3, UGM FP inh -1, Rv3671c protease -5, PfHsp40 yeast 183* and Y pestis TopoI 13.
`O=C(NC(=S)NNC(=O)c1ccccc1O)c1ccccc1` gave Mtb bLac sens 16, FadD28 binding -3, UGM FP inh 2, Rv3671c protease 19, PfHsp40 yeast 0 and Y pestis TopoI -8.
`CN=C(Nc1ccc(Br)cc1)SC1CC(=O)N(c2ccc(OC)cc2)C1=O` (configuration not stated) gave Mtb bLac sens 10, FadD28 binding -5, UGM FP inh -1, Rv3671c protease 7, PfHsp40 yeast 43* and Y pestis TopoI 8.
Cc1ccccc1OCC(O)Cn1c2ccccc2c2ccccc21 (configuration not stated) was read as Mtb bLac sens 44, FadD28 binding -4, UGM FP inh 1, Rv3671c protease -15, PfHsp40 yeast 111* and Y pestis TopoI -8.
For COC(=O)C1=C(c2ccc(-c3ccccc3)c(F)c2)C[C@@H]2CC[C@H]1N2C(=O)NCCO the results were Mtb bLac sens 9, FadD28 binding -1, UGM FP inh 1, Rv3671c protease -15, PfHsp40 yeast 1 and Y pestis TopoI 23.
Screening O=C1NC(=S)SC1=Cc1ccc(N(CCCl)CCCl)cc1 returned FadD28 binding 14*, PfHsp40 yeast -1 and Y pestis TopoI 15.
For S=C(Nc1ccccc1Cl)N(Cc1cccnc1)Cc1ccco1 the results were Mtb bLac sens -11, FadD28 binding 0, UGM FP inh 3, Rv3671c protease -2, PfHsp40 yeast 0 and Y pestis TopoI -5.
Screening Oc1c(C(Nc2cccc(C(F)(F)F)c2)c2cccnc2)ccc2cccnc12 (configuration not stated) returned Mtb bLac sens -1, FadD28 binding -1, UGM FP inh 1, Rv3671c protease 12, PfHsp40 yeast 382* and Y pestis TopoI -6.
`CCc1cccc2c(/C=N/NC(=O)c3cccc(S(=O)(=O)Nc4ccccc4Cl)c3)c[nH]c12` gave Mtb bLac sens 47, FadD28 binding 34*, UGM FP inh 1, Rv3671c protease 11, PfHsp40 yeast -1 and Y pestis TopoI -20.
For CC(=O)OC[C@@H]1CN(Cc2ccccc2)C[C@H](n2cnc3c(N(C)C(C)C)ncnc32)O1 the results were FadD28 binding -4 and Y pestis TopoI 18.
`N#C/C(=C\c1ccc(O)c(O)c1)C(=O)c1ccc(O)c(O)c1` gave Mtb bLac sens 9, FadD28 binding 5, UGM FP inh 1, Rv3671c protease 2, PfHsp40 yeast -1 and Y pestis TopoI 1.
For O=C(Nc1cccnc1)c1ccc(COc2ccccc2Br)o1 the results were Mtb bLac sens 1, FadD28 binding -6, UGM FP inh 4, Rv3671c protease -11, PfHsp40 yeast 6 and Y pestis TopoI 3.
Screening Cc1cc(N=Nc2ccccc2C(=O)O)c(C)c(C)c1O returned Mtb bLac sens -2, FadD28 binding inconclusive, UGM FP inh 5, Rv3671c protease -4, PfHsp40 yeast 150* and Y pestis TopoI 7.
Screening Cn1nc(-c2ccccc2)c2nc3ccccc3nc21 returned Mtb bLac sens 26, FadD28 binding -2, UGM FP inh 28*, Rv3671c protease 4, PfHsp40 yeast 1 and Y pestis TopoI -7.
Screening O=C1CCn2c1c(O)c1ccccc1c2=O returned FadD28 binding -2, PfHsp40 yeast -1 and Y pestis TopoI 5.
For CCC1CCCCN1C(=O)COc1ccc(S(=O)(=O)N2CCOCC2)cc1Cl (configuration not stated) the results were Mtb bLac sens -3, FadD28 binding -2, UGM FP inh -2, Rv3671c protease -9, PfHsp40 yeast 1 and Y pestis TopoI 11.
`CCC(CC)C(=O)N(C)c1c(C)nc2c(OCc3ccc(Cl)cc3)cccn12` gave FadD28 binding -1 and Y pestis TopoI -7.
For COc1cc2c(cc1OC)CN(CC(=O)Nc1ccc(F)cc1)C(C(=O)O)C2 (configuration not stated) the results were Mtb bLac sens -6, FadD28 binding -4, UGM FP inh -3, Rv3671c protease -21, PfHsp40 yeast 35* and Y pestis TopoI 0.
